A selection: hits, their analogues and other compounds. The true share with any hit is near 3.3%.
D3 ag: agonists of human D3 dopamine receptor; P35462; D3R DiscoveRx beta-arrestin cells, luminescence, 90 min; max activation, %; hit rate 0.58% among 410,000; AID 652048; in the data active = max activation above about 30%
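Agonist-mode cell screen: cells plated at 1500/well and incubated overnight at 37 °C, then exposed to library compounds for 90 min at 37 °C. Detection reagent was added for 30–60 min at room temperature, and luminescence was read.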
LDHA block: inhibitors of human lactate dehydrogenase A. P00338. purified LDHA, NADH/diaphorase-resazurin fluorescence; stronger effect = lower value. activity change, % (values are at about 110 or 230 µM). hit rate 0.15% among 480,000. AID 1347041; in the data active = activity change below about -30%; inconclusive = mostly about -25% to -30%
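Remaining NADH was detected by diaphorase (0.133 mg/mL) converting 37 µM resazurin to fluorescent resorufin, read at 0 and 20 minutes. The preceding 5-minute room-temperature reaction used 2 nM LDHA, 0.2 mM sodium pyruvate and 0.06 mM NADH at pH 7.4.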
PI4K2A block: inhibitors of human PI4K2A; Q9BTU6; purified PI4K2A, ADP-Glo luminescence, 1 h; stronger effect = lower value; activity change, negative = inhibition, % at 76.9 µM; hit rate 0.13% among 420,000; in the data active = activity change below about -50%; inconclusive = mostly about -30% to -49%
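ADP-Glo luminescence measured ADP generated by PI4K2A enzyme (4 ug/mL before mixing) with 1.2 mM PI substrate (pre-mix) and 300 microM ATP (pre-mix). Tris pH7.5 buffer with MgCl2, Triton X-100; 1 h reaction at ambient temperature.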
PI5P4Ka inh: blocks human PI5P4K alpha kinase activity; P48426; max response, %; PI5P4Kalpha enzyme, ADP-Glo luminescence, 60 min; stronger effect = lower value; hit rate 1.2% among 330,000; AID 652105; active = max response of -50% or lower; inconclusive = between -30% and -50%; inactive = -30% or higher; also: value at the top dose of about 77 µM
Target sequence (P48426 whole entry, looked up): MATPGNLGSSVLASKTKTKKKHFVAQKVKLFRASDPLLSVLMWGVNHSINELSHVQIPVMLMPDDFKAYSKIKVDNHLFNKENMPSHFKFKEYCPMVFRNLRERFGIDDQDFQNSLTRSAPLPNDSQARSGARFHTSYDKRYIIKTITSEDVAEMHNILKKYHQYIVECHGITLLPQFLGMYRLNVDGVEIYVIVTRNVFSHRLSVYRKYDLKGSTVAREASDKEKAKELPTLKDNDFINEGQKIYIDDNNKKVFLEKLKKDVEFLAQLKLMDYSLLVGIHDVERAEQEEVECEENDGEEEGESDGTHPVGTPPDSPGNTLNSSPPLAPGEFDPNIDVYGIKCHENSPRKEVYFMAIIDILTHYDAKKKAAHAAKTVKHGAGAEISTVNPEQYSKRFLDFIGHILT
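Enzyme plus substrate dispensed, test compounds pinned in, then ATP (5 microM final) added. After 60 min at RT, ADP-Glo reagent 1 for 45 min and reagent 2 for 30 min preceded luminescence imaging.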
DRD3 antagonist: antagonists of human D3 dopamine receptor; D3R cells, DiscoveRx beta-arrestin luminescence, antagonist mode; stronger effect = lower value; hit rate 2.5% among 360,000; max response, negative = inhibition, %; P35462; in the data active = max response below about -50%; inconclusive = no clear call, values can overlap the other calls
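Cells plated overnight at 1500 cells/well, then exposed to library compounds with dopamine controls for 90 minutes at 37 degrees C. DiscoveRx reagent added for 30–60 minutes at room temperature; luminescence read, quantitative HTS format.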
A number is an active result; – = inactive; ? = inconclusive; · = no result shown; ! = not active in a repeat.

SMILES	D3 ag	LDHA block	PI4K2A block	PI5P4Ka inh	DRD3 antagonist
Cc1noc2c1C(c1ccc(N(C)C)cc1)C1=C(CC(C)(C)CC1=O)N2 (configuration not stated)	–	–	–	·	-78
Cc1nc(-c2ccncc2)[nH]c(=O)c1CC(=O)N(C)C1CCCC1	·	–	·	·	·
O=C(Nc1ccc(F)cc1)C(c1ccccc1)N1CCN(c2cccc(C(F)(F)F)n2)CC1 (configuration not stated)	–	–	–	–	–
N#CC1=C(N)C(C#N)(C#N)C(c2ccncc2)C2CN(C(=O)OCc3ccccc3)CC=C12 (configuration not stated)	–	–	–	–	-63
O=C(CSc1ncc(-c2ccccc2)n1C1CCCC1)N1CCc2ccccc21	–	–	–	·	-84.7
O=C(NC1CCCC1)c1cc2cc([N+](=O)[O-])ccc2oc1=O	·	–	·	·	·
CCc1cc(=O)oc2cc(OC(C)=O)cc(OC(C)=O)c12	–	–	–	–	-58
COc1ccc(N(C)S(=O)(=O)c2cccc(C(=O)NCC(c3cccs3)N(C)C)c2)cc1 (configuration not stated)	–	–	–	–	-67
CC(O)(C#CCN1CCCCC1)c1ccccc1 (configuration not stated)	–	–	–	·	?
COc1ccccc1/C=C/C=N/n1c(-c2cc(-c3ccccc3)n[nH]2)n[nH]c1=S	–	–	–	-51.9	–
N#Cc1ccc(C(=O)NC(=S)NC2CCCCC2)cc1	–	–	–	–	-55
CCC1(C)CC(=O)OC(=O)C1	·	–	·	·	·
CSCCC(=O)Nc1ccc2c(c1)CCC2	·	–	·	·	·
O=C1c2ccccc2C(=O)c2c(O)c(O)cc(O)c21	–	–	–	-106	-67
COc1ccc(CCN[C@H]2CS(=O)(=O)C[C@@H]2S(=O)(=O)c2ccc(F)cc2)cc1OC	·	–	·	·	·
O=C(N/N=C/c1ccc([N+](=O)[O-])o1)c1ccc(NS(=O)(=O)c2cccs2)cc1	–	–	–	-61.8	–
C=C[C@]1(C)C[C@@H](OC(=O)CSCCN(CC)CC)[C@]2(C)C(C)CC[C@]3(CCC(=O)[C@H]32)[C@@H](C)[C@@H]1O (some centres not stated)	–	–	–	–	-89!
COC(=O)N/N=C/c1cc(N=Nc2ccccc2Cl)ccc1O	–	–	–	–	-91.3
Cc1ccc(/C=C/C(=O)Nc2ccc(S(N)(=O)=O)cc2)o1	–	–	–	-54	–
Cn1c(=O)c2c(ncn2CC(=O)Nc2ccccc2C(=O)NCCc2ccccc2)n(C)c1=O	·	–	·	·	·
CC(SCc1coc(-c2ccc(Cl)cc2)n1)C(=O)NC(C)(C)C (configuration not stated)	·	–	·	·	·
COc1ccc(S(=O)(=O)N2CCCCCC2)cc1C(=O)OCC(=O)NC(C)(C)C	39	–	–	–	–
CCCn1c(CNC(=O)c2cc(OC)c(OC)c(OC)c2)nc2ccccc21	·	–	·	·	·
S=c1c2c(nc3nc[nH]n13)CCC2	–	–	?	–	–
CCCCC(c1nnnn1CC1CCCO1)N1CCN(Cc2ccccc2)CC1 (configuration not stated)	–	–	–	–	-78
SMILES	D3 ag	LDHA block	PI4K2A block	PI5P4Ka inh	DRD3 antagonist
O=C(NCC1CCN(Cc2cccc(Cl)c2)CC1)Nc1cc(Cl)ccc1Cl	–	–	–	·	·
COc1ccc(OC)c(-c2cc(C(=O)Nc3c(C)nn(Cc4ccccc4Cl)c3C)no2)c1	–	–	–	·	–
COc1ccc(NC(=O)N2CCN(c3nc(C)cc(Nc4ccc(C)cc4)n3)CC2)cc1	·	–	·	·	·
CCn1nc(C(=O)OCC(=O)c2c[nH]c3ccccc23)c2ccccc2c1=O	–	–	–	·	–
COC(=O)c1c(-c2ccc(OC)cc2)sc2ccc(OC)cc12	58	–	–	–	–
S=C1Cc2ccccc2N1	–	–	?	-63.8	?
CC(=O)OCC1=C(C(=O)OC(C)(C)C)N2C(=O)[C@@H](NC(=O)Cc3ccccc3)[C@H]2SC1	–	–	–	-51.0	–
CCc1cccc(NS(=O)(=O)c2csc(C(N)=O)c2)c1	33	–	–	–	–
CC(C)C[C@@H](CN)NC(=O)c1nc[nH]c1C(=O)N[C@@H](Cc1ccccc1)C(=O)CNC[C@H](C)NC(=O)c1nc[nH]c1C(=O)N[C@@H](CC(C)C)C(=O)O	–	–	–	–	–
CCc1ccc(NC(=O)Cn2nnc(-c3ccccc3N)n2)cc1	80	–	–	·	·
COc1ccc(CCN2CC(C(=O)Nc3cccc(C(C)=O)c3)CC2=O)cc1OC (configuration not stated)	–	–	–	–	-61
O=C(COc1ccc(Cl)cc1Cl)Nc1ccc(CN2CCOCC2)cc1	–	–	–	–	–
COc1ccccc1-c1coc2cc(OC(=O)C(C)(C)C)ccc2c1=O	·	–	·	·	·
COc1ccc(CCN(C)C(=O)C2CCCN(Cc3ccccc3)C2)cc1OC (configuration not stated)	·	–	·	·	·
Cc1coc2c1C(=O)C(=O)c1c-2ccc2c(C)cccc12	–	–	?	-56	–
O=c1cc(O)n(C2CCCCCC2)c(=O)[nH]1	–	–	-51	–	–
COC(=O)[C@@]1(Cc2ccccc2)[C@@H]2C(=CC(=O)[C@H]2CC(=O)C(=O)N(C)C)CN1C(=O)c1ccccc1	–	–	–	–	-51.2
CS(=O)(=O)c1cccc(C(=O)N(CCc2ccccc2)Cc2ccccc2)c1	·	–	·	·	·
CC1(C)CN=C(N(C(=O)Nc2ccccc2)c2ccccc2F)S1	31	–	–	–	–
COc1ccc(NC(=O)CSc2nc(O)cc(=O)[nH]2)c(OC)c1	–	–	–	–	–
CCCC(c1nnnn1C1CCCC1)N1CCN(C(=O)c2ccco2)CC1 (configuration not stated)	–	–	–	–	–
CCCCc1cc(=O)oc2cc(OC(C)C(=O)O)ccc12 (configuration not stated)	·	–	·	·	·
OCCCNC(=S)NC1CCCCC1	·	–	·	·	·
Cc1cccc(CS(=O)(=O)c2ncc(Cl)c(C(=O)NCc3ccccc3)n2)c1	–	–	–	–	-82
COc1cccc(C(NC(C)=O)c2nc(-c3cccc4cccnc34)cs2)c1 (configuration not stated)	56.7	–	–	–	–
Cc1ccsc1C(=O)N1CCC1(C)C(=O)NS(=O)(=O)c1ccccc1C(F)(F)F (configuration not stated)	98.5	–	–	–	–
Cc1ccc(NC(=O)OCCCN2C(=O)CCC23CCC(C)CC3)cc1 (configuration not stated)	·	·	–	·	·
CC12CCC(C(=O)N(CCCCN3CCN(c4ccccn4)CC3)C1=O)C2(C)C (configuration not stated)	86	–	–	–	–
O=C(Nc1ccccc1)N(CCCN1CCOCC1)Cc1cc2cc3c(cc2[nH]c1=O)OCCO3	–	–	–	–	–
Cc1cc(Br)ccc1OCCN1CCCC1	–	?	–	–	-69
